Here are results for 8 compounds from PubChem BioAssay (EPA / NIEHS).

A short description of test [1]: ATG_TAL_CIS: Attagene CIS-FACTORIAL HepG2 Assay for human TAL Basal Promoter (AID 2282966; active = hit-call score of the fitted dose curve at least 0.9, where 1 is the maximum; inactive = score below 0.9;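 also: background control endpoint measuring basal TAL promoter reporter mRNA not a specific factor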). The following applies: HepG2 Attagene cis-factorial TAL promoter reporter; actives raise or lower the signal. The essentials: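 HepG2 cells transiently transfected with multiplexed cis-promoter reporter units, dosed 24 h. Reporter mRNA quantified by RT-PCR, 6-FAM labelling, HpaI digestion and capillary electrophoresis; TAL basal promoter serves as background control, fitted bidirectionally versus DMSO.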

Test [2] is described as follows: ATG_TGFb_CIS: Attagene CIS-FACTORIAL HepG2 Assay for human Transforming Growth Factor (TGF) (AID 2282967; active = hit-call score of the fitted dose curve at least 0.9, where 1 is the maximum; inactive = score below 0.9). The settings on record: HepG2 Attagene CIS TGFb reporter, mRNA transcription; actives raise or lower the signal. The essentials: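 Readout: fluorescently labeled reporter cDNA fragments resolved by capillary electrophoresis after RT-PCR. Transfected HepG2 cells dosed for 24 h; endogenous TF activity at TGFB1-linked cis element; gain or loss fitted relative to DMSO.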

In test [3] the target is Estrogen receptor (Homo sapiens) (UniProt P03372). Briefly: ATG_ERa_TRANS: Attagene TRANS-FACTORIAL HepG2 Assay for human Estrogen Receptor alpha (ERa) (AID 2282970). The settings on record: HepG2 Attagene TRANS ERa GAL4 reporter, mRNA. The essentials:
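HepG2 cells transiently transfected with multiplexed GAL4-UAS reporter units read out chimeric NR-Gal4 activity. After 24 h compound exposure, reporter mRNA was quantified by RT-PCR, 6-FAM labeling, HpaI digestion and capillary electrophoresis, relative to DMSO.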

The target in test [4] is X-box-binding protein 1 (Homo sapiens) (UniProt P17861). Briefly: ATG_Xbp1_CIS: Attagene CIS-FACTORIAL HepG2 Assay for human X-box Binding Protein 1 (XBP1) (AID 2282972; active = hit-call score of the fitted dose curve at least 0.9, where 1 is the maximum; inactive = score below 0.9). The settings on record: HepG2 XBP1 cis-element reporter, Attagene multiplex; actives raise or lower the signal. Put shortly: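 HepG2, transient MRTU transfection (cis-promoter driven), 24 h compound exposure. Total RNA → oligo(dT) RT → PCR → 6-FAM labeling → HpaI cut → CE. Bidirectional fit vs DMSO.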

The target of test [5] is Androgen receptor (Homo sapiens) (UniProt P10275). Nature of the test: ATG_AR_TRANS: Attagene TRANS-FACTORIAL HepG2 Assay for human Androgen Receptor (AR) (AID 2282973). The following applies: HepG2 Attagene TRANS-FACTORIAL AR reporter transcription. The essentials:
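HepG2 cells transiently transfected with AR-Gal4 chimera and GAL4-UAS reporter units; chemical exposure 24 h. Reporter mRNA quantified by RT-PCR with fluorescent labelling and capillary electrophoresis; gain-of-signal fitted against DMSO.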

The target of test [6] is Hepatocyte nuclear factor 4-alpha (Homo sapiens) (UniProt P41235). Nature of the test: ATG_HNF4a_TRANS: Attagene TRANS-FACTORIAL HepG2 Assay for human Hepatocyte Nuclear Factor 4 alpha (HNF4a) (AID 2282982). The settings on record: HepG2 HNF4a transactivation reporter, mRNA readout. The essentials: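 Cells used were human HepG2, transiently carrying GAL4-UAS reporter units read out against exogenous NR-GAL4 chimeras. Reporter transcript levels after 24 h dosing were quantified by fluorescent RT-PCR and capillary electrophoresis.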

Test [7] can be described thus: ATG_M_06_TRANS: Attagene TRANS-FACTORIAL HepG2 Assay for M06 Transcription Factor (Internal Marker) (AID 2282983). The following applies: HepG2 Attagene TRANS M06 internal marker reporter. The essentials: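 HepG2 cells transiently transfected with GAL4-UAS multiple reporter units, dosed 24 h. Reporter RNA reverse-transcribed, PCR-amplified, 6-FAM-labeled, HpaI-digested and quantified by capillary electrophoresis; this internal-marker signal fitted upward relative to DMSO.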

The nature of test [8]: ATG_M_32_TRANS: Attagene TRANS-FACTORIAL HepG2 Assay for M32 Transcription Factor (Internal Marker) (AID 2282984).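 Also: transcript level of a background control reporter unit measured by RT-PCR and capillary electrophoresis.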 The settings on record: HepG2 Attagene TRANS M32 internal marker reporter. The essentials:
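Human hepatoma HepG2, transient MRTU transfection, 24 h treatment. RNA → RT-PCR → fluorescent primer extension → HpaI digest (2 h, 37 C) → CE. Positive-direction fit vs DMSO.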

For test [9], the target named is Transcriptional activator Myb (Homo sapiens) (UniProt P10242). Nature of the test: ATG_Myb_CIS: Attagene CIS-FACTORIAL HepG2 Assay for human Myeloblastosis (Myb) Proto-Oncogene Transcription Factor (AID 2282986; active = hit-call score of the fitted dose curve at least 0.9, where 1 is the maximum; inactive = score below 0.9). The settings on record: HepG2 Attagene CIS-FACTORIAL Myb reporter transcription; actives raise or lower the signal. The essentials:
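Transiently transfected HepG2 cells carrying a multiplexed cis-promoter reporter set report endogenous Myb activity after 24 h compound exposure. Reporter mRNA is read by RT-PCR with capillary electrophoresis of fluorescent products, fitted bidirectionally against DMSO.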

Test [10] deals with Steroid hormone receptor ERR1 (Homo sapiens) (UniProt P11474). Nature of the test: ATG_ERRa_TRANS: Attagene TRANS-FACTORIAL HepG2 Assay for human Estrogen-Related Receptor alpha (ERRa) (AID 2282971). The following applies: HepG2 Attagene TRANS reporter, ERRa transactivation. Put shortly: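 HepG2 cells transiently transfected with GAL4-UAS reporter units and chimeric NR-Gal4 constructs; after 24 hour compound incubation, reporter mRNA quantified by RT-PCR, fluorescent labelling and capillary electrophoresis, gain of signal versus DMSO.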

Test [11] can be described thus: ATG_M_19_TRANS: Attagene TRANS-FACTORIAL HepG2 Assay for M19 Transcription Factor (Internal Marker) (AID 2282974). The settings on record: HepG2 Attagene TRANS-FACTORIAL M19 internal marker reporter. The essentials:
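HepG2 transiently transfected with GAL4-UAS multiplex reporter constructs, exposed 24 h; reporter RNA quantified by RT-PCR, 6-FAM labeling, HpaI digestion and capillary electrophoresis; internal background marker fitted upward versus DMSO.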

For test [12], the target named is Oxysterols receptor LXR-alpha (Homo sapiens) (UniProt Q13133). Briefly: ATG_LXRa_TRANS: Attagene TRANS-FACTORIAL HepG2 Assay for human Liver X Receptor alpha (LXRa) (AID 2282980). The settings on record: HepG2 Attagene TRANS reporter, LXRa transactivation. Put shortly:
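HepG2 cells transiently transfected with GAL4-UAS reporter units for chimeric NR-Gal4 proteins, exposed to chemicals for 24 h. Reporter mRNA quantified by RT-PCR and capillary electrophoresis; gain of signal fitted relative to DMSO.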

In test [13] the target is Oxysterols receptor LXR-beta (Homo sapiens) (UniProt P55055). Briefly: ATG_LXRb_TRANS: Attagene TRANS-FACTORIAL HepG2 Assay for human Liver X Receptor beta (LXRb) (AID 2282981). The following applies: HepG2 Attagene TRANS GAL4-LXRb reporter, mRNA. Put shortly: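 In this TRANS format, exogenous chimeric NR-Gal4 protein activity, not endogenous factors, drives reporter expression in transfected human HepG2 cells. Exposure lasted 24 h; reporter mRNA was read by fluorescent capillary electrophoresis.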

The target of test [14] is Nuclear receptor subfamily 4 group A member 2 (Homo sapiens) (UniProt P43354). Briefly: ATG_NURR1_TRANS: Attagene TRANS-FACTORIAL HepG2 Assay for human Nuclear Receptor Related Protein 1 (NURR1) (AID 2282985). The settings on record: HepG2 Attagene TRANS reporter, mRNA readout. Put shortly:
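After 24 h chemical dosing, total RNA from transiently transfected HepG2 cells was reverse-transcribed and reporter cDNA PCR-amplified, FAM-labelled and analysed by capillary electrophoresis. Activity fitted in positive direction, DMSO as negative control.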

In test [15] the target is Glucocorticoid receptor (Homo sapiens) (UniProt P04150). Nature of the test: ATG_GR_TRANS: Attagene TRANS-FACTORIAL HepG2 Assay for human Glucocorticoid Receptor (GR) (AID 2282978).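 Also: activators score as hits since higher reporter transcript over DMSO is fitted.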 The following applies: HepG2 Attagene TRANS GR reporter, mRNA transcription. Put shortly: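 HepG2 cells transiently transfected with GAL4-UAS reporter units and exogenous GR-Gal4 chimera, dosed 24 h. Reporter mRNA by RT-PCR, FAM labeling, HpaI digest and capillary electrophoresis; gain-of-signal fit versus DMSO.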

Test [16] addresses Bile acid receptor (Homo sapiens) (UniProt Q96RI1). Nature of the test: ATG_FXR_TRANS: Attagene TRANS-FACTORIAL HepG2 Assay for Farnesoid X Receptor (FXR) (AID 2282979).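 Also: hits raise reporter mRNA above DMSO so AC50 marks FXR activation.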 The settings on record: HepG2 Attagene TRANS FXR-GAL4 reporter transcription. Put shortly:
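HepG2 cells were transiently transfected with GAL4-UAS reporters driven by chimeric NR-Gal4 proteins and dosed for 24 h. Reporter mRNA was quantified by RT-PCR, fluorescent labelling, HpaI digestion and capillary electrophoresis, with gain of signal scored versus DMSO.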

Test [17] concerns the target Estrogen-related receptor gamma (Homo sapiens) (UniProt P62508). Nature of the test: ATG_ERRg_TRANS: Attagene TRANS-FACTORIAL HepG2 Assay for human Estrogen-Related Receptor gamma (ERRg) (AID 2282977).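 Also: hits increase reporter signal over DMSO so potencies reflect activators.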 The settings on record: HepG2 Attagene TRANS reporter, ERRg transactivation. Put shortly:
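HepG2 cells transiently transfected with multiplexed GAL4-UAS reporter units driven by chimeric NR-Gal4 proteins; 24 h exposure. Reporter mRNA quantified by RT-PCR, fluorescent labelling, HpaI digestion and capillary electrophoresis; gain of signal vs DMSO.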

Results filed as inconclusive are left out. Calls of active or inactive are those of the source. The calls were made as follows, unless noted: active = hit-call score of the fitted dose curve at least 0.9, where 1 is the maximum; inconclusive = response in the unintended direction; inactive = score below 0.9.

Sequence of Steroid hormone receptor ERR1 (Homo sapiens) (P11474 whole entry, looked up, the tested form may be a part): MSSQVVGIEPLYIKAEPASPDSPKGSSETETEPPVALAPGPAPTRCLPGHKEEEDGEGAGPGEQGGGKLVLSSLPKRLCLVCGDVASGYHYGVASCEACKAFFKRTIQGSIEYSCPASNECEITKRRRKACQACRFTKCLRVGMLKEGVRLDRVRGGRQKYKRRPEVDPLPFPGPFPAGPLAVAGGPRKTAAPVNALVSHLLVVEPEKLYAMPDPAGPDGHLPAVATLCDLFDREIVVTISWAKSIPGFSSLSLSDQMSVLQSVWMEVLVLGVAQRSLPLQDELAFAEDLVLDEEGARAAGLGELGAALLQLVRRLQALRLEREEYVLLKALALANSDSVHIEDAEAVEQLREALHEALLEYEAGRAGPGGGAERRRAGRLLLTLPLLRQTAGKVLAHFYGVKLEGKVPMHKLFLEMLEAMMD
Sequence of Transcriptional activator Myb (Homo sapiens) (P10242 whole entry, looked up): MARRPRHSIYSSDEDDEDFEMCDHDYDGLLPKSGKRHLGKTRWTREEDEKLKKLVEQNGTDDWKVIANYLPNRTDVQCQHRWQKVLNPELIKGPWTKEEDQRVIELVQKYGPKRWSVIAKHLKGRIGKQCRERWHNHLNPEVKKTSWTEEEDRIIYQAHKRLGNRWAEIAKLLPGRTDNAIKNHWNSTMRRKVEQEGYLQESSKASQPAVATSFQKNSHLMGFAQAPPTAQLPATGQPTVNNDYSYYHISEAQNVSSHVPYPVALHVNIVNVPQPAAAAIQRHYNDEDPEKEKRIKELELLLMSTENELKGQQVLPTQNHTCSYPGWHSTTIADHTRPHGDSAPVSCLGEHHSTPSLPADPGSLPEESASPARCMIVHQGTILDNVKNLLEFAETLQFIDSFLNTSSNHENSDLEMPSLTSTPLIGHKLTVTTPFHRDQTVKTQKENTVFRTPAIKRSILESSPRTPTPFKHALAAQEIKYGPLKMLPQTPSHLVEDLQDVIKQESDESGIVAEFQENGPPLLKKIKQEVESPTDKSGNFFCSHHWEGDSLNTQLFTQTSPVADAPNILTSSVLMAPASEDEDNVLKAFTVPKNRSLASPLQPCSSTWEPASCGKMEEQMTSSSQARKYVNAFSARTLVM
Sequence of X-box-binding protein 1 (Homo sapiens) (P17861 whole entry, looked up): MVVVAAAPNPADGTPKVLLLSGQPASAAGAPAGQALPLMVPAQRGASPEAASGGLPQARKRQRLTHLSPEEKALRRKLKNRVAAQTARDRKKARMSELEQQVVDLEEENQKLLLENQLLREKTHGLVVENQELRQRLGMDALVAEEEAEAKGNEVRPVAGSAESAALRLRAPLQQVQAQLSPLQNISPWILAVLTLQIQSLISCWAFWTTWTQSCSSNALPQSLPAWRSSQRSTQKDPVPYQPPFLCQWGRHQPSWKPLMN
Sequence of Androgen receptor (Homo sapiens) (P10275 whole entry, looked up, the tested form may be a part): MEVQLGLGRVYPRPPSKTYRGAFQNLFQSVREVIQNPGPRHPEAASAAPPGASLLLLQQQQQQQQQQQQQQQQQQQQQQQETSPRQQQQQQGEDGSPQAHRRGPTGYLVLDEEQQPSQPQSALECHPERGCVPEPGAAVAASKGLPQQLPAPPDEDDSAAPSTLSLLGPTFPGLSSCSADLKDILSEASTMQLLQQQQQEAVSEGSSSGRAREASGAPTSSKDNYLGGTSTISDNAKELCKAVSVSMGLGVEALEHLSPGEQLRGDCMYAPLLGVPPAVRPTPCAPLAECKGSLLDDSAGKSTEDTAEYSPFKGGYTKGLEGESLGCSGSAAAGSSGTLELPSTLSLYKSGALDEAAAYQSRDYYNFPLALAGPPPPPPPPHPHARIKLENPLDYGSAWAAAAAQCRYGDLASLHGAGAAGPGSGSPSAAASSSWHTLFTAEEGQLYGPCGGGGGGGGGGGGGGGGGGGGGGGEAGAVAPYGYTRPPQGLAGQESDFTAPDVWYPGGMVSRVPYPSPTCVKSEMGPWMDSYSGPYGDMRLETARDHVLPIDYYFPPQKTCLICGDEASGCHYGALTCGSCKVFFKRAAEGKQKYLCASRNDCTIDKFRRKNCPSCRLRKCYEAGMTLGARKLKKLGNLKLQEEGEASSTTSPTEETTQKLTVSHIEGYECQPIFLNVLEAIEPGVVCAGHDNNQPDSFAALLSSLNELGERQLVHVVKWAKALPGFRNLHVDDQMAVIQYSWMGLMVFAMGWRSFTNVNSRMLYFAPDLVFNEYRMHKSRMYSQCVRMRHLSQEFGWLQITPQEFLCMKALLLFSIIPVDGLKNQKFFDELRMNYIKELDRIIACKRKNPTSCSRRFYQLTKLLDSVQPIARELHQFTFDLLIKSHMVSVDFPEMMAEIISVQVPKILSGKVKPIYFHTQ
Sequence of Hepatocyte nuclear factor 4-alpha (Homo sapiens) (P41235 whole entry, looked up, the tested form may be a part): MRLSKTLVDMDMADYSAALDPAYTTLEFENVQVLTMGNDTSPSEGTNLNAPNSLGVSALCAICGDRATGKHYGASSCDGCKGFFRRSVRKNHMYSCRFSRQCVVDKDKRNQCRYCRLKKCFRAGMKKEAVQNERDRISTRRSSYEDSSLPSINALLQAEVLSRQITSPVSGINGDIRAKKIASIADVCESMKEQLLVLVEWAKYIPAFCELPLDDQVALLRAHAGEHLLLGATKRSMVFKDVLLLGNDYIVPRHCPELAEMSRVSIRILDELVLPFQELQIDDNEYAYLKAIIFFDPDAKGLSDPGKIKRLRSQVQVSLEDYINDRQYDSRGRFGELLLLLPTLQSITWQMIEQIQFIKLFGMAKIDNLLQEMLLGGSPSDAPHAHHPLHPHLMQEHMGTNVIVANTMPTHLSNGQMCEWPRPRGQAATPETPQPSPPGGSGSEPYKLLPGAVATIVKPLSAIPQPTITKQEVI
Sequence of Nuclear receptor subfamily 4 group A member 2 (Homo sapiens) (P43354 whole entry, looked up): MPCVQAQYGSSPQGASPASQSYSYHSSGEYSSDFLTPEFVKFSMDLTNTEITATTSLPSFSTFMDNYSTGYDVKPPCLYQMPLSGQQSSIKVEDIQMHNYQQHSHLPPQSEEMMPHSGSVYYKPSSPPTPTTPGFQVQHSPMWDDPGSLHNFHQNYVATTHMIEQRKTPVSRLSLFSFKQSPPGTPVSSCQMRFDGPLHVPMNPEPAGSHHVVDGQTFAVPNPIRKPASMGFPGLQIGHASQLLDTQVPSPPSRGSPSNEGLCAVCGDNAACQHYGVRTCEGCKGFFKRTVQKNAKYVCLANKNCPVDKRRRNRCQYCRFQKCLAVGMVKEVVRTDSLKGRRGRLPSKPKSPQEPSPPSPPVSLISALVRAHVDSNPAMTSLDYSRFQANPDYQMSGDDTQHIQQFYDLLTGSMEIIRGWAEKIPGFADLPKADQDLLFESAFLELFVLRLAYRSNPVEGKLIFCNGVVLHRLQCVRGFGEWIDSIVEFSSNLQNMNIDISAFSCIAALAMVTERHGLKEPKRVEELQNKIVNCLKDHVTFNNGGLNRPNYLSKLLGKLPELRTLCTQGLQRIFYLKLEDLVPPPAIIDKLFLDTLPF
Sequence of Bile acid receptor (Homo sapiens) (Q96RI1 whole entry, looked up, the tested form may be a part): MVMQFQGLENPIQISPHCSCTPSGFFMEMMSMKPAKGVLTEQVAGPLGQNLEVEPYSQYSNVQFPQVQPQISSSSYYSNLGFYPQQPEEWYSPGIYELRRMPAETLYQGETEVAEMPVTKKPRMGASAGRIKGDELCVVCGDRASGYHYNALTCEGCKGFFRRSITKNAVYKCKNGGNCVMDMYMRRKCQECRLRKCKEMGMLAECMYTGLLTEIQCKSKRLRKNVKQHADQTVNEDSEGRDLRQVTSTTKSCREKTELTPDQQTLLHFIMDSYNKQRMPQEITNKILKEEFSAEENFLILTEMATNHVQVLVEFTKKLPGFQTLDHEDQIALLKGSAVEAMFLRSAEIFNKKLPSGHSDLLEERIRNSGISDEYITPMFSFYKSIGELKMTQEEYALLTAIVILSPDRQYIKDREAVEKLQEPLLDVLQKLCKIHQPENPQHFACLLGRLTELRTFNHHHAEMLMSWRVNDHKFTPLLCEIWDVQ
Sequence of Oxysterols receptor LXR-beta (Homo sapiens) (P55055 whole entry, looked up, the tested form may be a part): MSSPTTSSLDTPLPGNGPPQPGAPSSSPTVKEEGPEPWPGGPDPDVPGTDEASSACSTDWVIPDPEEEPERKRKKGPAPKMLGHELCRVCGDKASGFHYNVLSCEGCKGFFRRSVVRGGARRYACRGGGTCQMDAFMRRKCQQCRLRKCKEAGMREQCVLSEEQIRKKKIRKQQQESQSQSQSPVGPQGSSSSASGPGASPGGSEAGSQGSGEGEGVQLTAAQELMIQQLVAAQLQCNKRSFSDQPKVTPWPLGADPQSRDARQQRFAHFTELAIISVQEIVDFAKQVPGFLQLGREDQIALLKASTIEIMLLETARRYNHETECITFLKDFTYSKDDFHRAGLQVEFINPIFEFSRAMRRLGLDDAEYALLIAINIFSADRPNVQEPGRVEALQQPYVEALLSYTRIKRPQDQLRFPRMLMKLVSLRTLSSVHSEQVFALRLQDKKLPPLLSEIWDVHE
Sequence of Estrogen receptor (Homo sapiens) (P03372 whole entry, looked up, the tested form may be a part): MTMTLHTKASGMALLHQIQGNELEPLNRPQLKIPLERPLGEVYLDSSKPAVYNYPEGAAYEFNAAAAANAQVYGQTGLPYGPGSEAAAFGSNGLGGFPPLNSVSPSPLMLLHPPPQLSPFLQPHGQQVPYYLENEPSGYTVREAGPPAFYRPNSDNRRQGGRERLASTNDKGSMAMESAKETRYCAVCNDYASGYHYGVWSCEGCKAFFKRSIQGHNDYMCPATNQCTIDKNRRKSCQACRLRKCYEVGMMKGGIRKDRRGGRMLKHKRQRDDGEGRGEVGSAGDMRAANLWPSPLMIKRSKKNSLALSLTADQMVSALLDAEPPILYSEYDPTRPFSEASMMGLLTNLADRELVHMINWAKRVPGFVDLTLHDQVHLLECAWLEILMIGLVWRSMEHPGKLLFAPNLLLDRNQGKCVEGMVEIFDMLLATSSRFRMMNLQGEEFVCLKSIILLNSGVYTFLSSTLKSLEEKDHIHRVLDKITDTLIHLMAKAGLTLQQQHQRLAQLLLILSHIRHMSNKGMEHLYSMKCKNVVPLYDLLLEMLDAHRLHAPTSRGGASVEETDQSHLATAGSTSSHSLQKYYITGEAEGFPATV

As to `Cc1cc(=O)[nH]o1`, the outcome in test [1], in test [2], in test [3], in test [4], in [5] and in [6] was inactive. The result in test [7], in test [8] and in [9] was inactive.

With `CC(=O)c1cc(C(C)(C)C)cc2c1CCC2(C)C`, the call in [1], in [2], in [3], in test [10], in test [11] and in test [12] was inactive. Further, the call in test [13], in test [8] and in test [9] was inactive. The results for the half-maximal activity concentration (AC50) in [4] and in [14] were 75.2 µM (active) and 27.3 µM (active), respectively.

Turning to `C[C@]12CC[C@H](O)CC1=CC[C@@H]1[C@@H]2CC[C@]2(C)C(=O)CC[C@@H]12`, the compound was classed as inactive in [1], in test [2], in [4], in test [11], in test [15] and in test [7]. Moreover, the compound was classed as inactive in test [8] and in test [9].

Regarding `Fc1ccc(C2(Cn3cncn3)OC2c2ccccc2Cl)cc1` (configuration not stated), the outcome in test [1], in test [2], in [3], in test [4], in [11] and in test [16] was inactive. Moreover, the call in [12], in test [14] and in test [9] was inactive.

With `COP(=O)(OC)O/C(=C\Cl)c1cc(Cl)c(Cl)cc1Cl`, the AC50 is 100 µM (active) in test [1], 5.86 µM (active) in [3], 115 µM (active) in test [14] and 170 µM (active) in test [9]. Also, the compound was classed as inactive in test [2], in test [4], in test [5], in test [11], in test [17] and in test [16]. For the same compound, the outcome in test [7] and in [8] was inactive.

In the case of `c1cc[c]([Hg][c]2ccccc2)cc1`, the call in test [1], in test [2], in [3], in [5], in test [16] and in [13] was inactive. The result in test [6], in test [7], in [8], in test [14] and in [9] was inactive. Also, the AC50 in test [4] is 18.7 µM (active).

For `COc1ccc(C=O)cc1OC`, the call in test [1], in test [2], in test [10], in test [4], in [11] and in [13] was inactive. The result in test [6], in [7], in test [8], in test [14] and in [9] was inactive. In [3], the AC50 was 58.6 µM (active).

For `CC(C#N)CCC#N` (configuration not stated), the compound was called inactive in test [1], in test [2], in test [10], in test [4], in test [11] and in test [6]. The compound was classed as inactive in test [7], in [14] and in test [9].
